Reference: PubChem BioAssay AID1159580 (chemical genetic matrix, 2015)
Values joined by “and” are separate entries in the source; they are usually repeats but may differ in a detail not shown here. Equal values may be shown once. Hit rate of the full screen: of about 5,500 compounds, about 2,000 (36%) were called active. Not shown: some 18% with an inconclusive outcome. No stated cut-off is given here; in the data, active means normalized growth mostly below about 0.91 (no sharp cut-off); inconclusive means no clear call, values can overlap the other calls; inactive means mostly above about 0.92. Some of the results follow.

Assay: chemical genetic growth profiling, strain panel (AID 1159580);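 further: tested at 20 µM; growth read once vehicle control cultures reached saturation at 30 °C; 1 = growth at the plate median or of vehicle wells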
Conditions: growth OD
[1] = S. cerevisiae deletion strains, locus YAL013W, strain DEP1, stronger effect = lower value
[2] = S. cerevisiae deletion strains, locus YBR229C, strain ROT2, stronger effect = lower value
[3] = S. cerevisiae deletion strains, locus YDL101C, strain DUN1, stronger effect = lower value
[4] = S. cerevisiae deletion strains, locus YDL134C, strain PPH21, stronger effect = lower value
[5] = S. cerevisiae deletion strains, locus YDR150W, strain NUM1, stronger effect = lower value
[6] = S. cerevisiae deletion strains, locus YEL061C, strain CIN8, stronger effect = lower value
[7] = S. cerevisiae deletion strains, locus YGR078C, strain PAC10, stronger effect = lower value
[8] = S. cerevisiae deletion strains, locus YGR229C, strain SMI1, stronger effect = lower value
[9] = S. cerevisiae deletion strains, locus YHR030C, strain SLT2, stronger effect = lower value
[10] = S. cerevisiae deletion strains, locus YHR087W, strain rtc3, stronger effect = lower value
[11] = S. cerevisiae deletion strains, locus YJR043C, strain POL32, stronger effect = lower value
[12] = S. cerevisiae deletion strains, locus YJR075W, strain HOC1, stronger effect = lower value
[13] = S. cerevisiae deletion strains, locus YKL190W, strain CNB1, stronger effect = lower value
[14] = S. cerevisiae deletion strains, locus YLR039C, strain RIC1, stronger effect = lower value
[15] = S. cerevisiae deletion strains, locus YLR058C, strain SHM2 (second series), stronger effect = lower value
[16] = S. cerevisiae deletion strains, locus YLR085C, strain ARP6, stronger effect = lower value
[17] = S. cerevisiae deletion strains, locus YLR262C, strain YPT6, stronger effect = lower value
[18] = S. cerevisiae deletion strains, locus YML094W, strain GIM5, stronger effect = lower value
[19] = S. cerevisiae deletion strains, locus YMR219W, strain ESC1, stronger effect = lower value
[20] = S. cerevisiae deletion strains, locus YMR263W, strain SAP30, stronger effect = lower value
[21] = S. cerevisiae deletion strains, locus YMR307W, strain GAS1, stronger effect = lower value
[22] = S. cerevisiae deletion strains, locus YNL153C, strain GIM3, stronger effect = lower value
[23] = S. cerevisiae deletion strains, locus YNL298W, strain CLA4 (second series), stronger effect = lower value
[24] = S. cerevisiae deletion strains, locus YNL322C, strain KRE1, stronger effect = lower value
[25] = S. cerevisiae deletion strains, locus YNR030W, strain Alg12, stronger effect = lower value
[26] = S. cerevisiae deletion strains, locus YPL055C, strain LGE1, stronger effect = lower value
[27] = S. cerevisiae deletion strains, locus YPL241C, strain CIN2, stronger effect = lower value
[28] = S. cerevisiae deletion strains, locus YPR135W, strain CTF4, stronger effect = lower value
[29] = S. cerevisiae deletion strains, locus YOL006C, strain TOP1, stronger effect = lower value
[30] = S. cerevisiae strains, strain wild type, stronger effect = lower value

Measured: normalized growth

O=C(NNC(=S)Nc1cccc(Cl)c1)c1ccncc1
inactive: [1] 0.977 | [2] 0.996 | [3] 0.983 | [4] 0.995 | [5] 0.95 | [6] 1 | [7] 0.983 | [8] 0.997 | [9] 1 | [10] 1 | [11] 0.98 | [12] 1.01 | [13] 1.01 | [14] 1.04 | [15] 0.981 | [16] 0.989 | [17] 0.99 | [18] 1.01 | [19] 0.991 | [20] 0.994 | [21] 1.02 | S. cerevisiae deletion strains, locus YNL128W, strain TEP1, stronger effect = lower value 0.995 | [22] 0.986 | [23] 0.965 | [24] 0.991 | [25] 0.951 | [26] 0.914 | [27] 0.992 | [28] 0.938

O=C(NNC(=S)Nc1cccc(Cl)c1)C1CC1
active: [6] 0.857 | [9] 0.489 | [13] 0.913 | [14] 0.749 | [16] 0.673 | [18] 0.796 | [23] 0.782 | [25] 0.859 | [29] 0.384 | [26] 0.735 | [27] 0.784
inactive: [1] 0.987 | [2] 0.951 | [3] 0.963 | [4] 0.99 | [5] 0.917 | [7] 0.956 | [8] 1 | [10] 0.986 | S. cerevisiae deletion strains, locus YJL187C, strain SWE1, stronger effect = lower value 0.967 | [11] 0.942 | [12] 0.986 | [15] 0.998 | [17] 0.949 | [19] 0.988 | [20] 0.975 | [21] 0.684 | [22] 0.965 | [24] 1.05 | [28] 0.69 | [30] 0.953

C[C@@H]1O[C@@H](O[C@H]2[C@H](Oc3cc(O)c4c(=O)cc(-c5ccc(O)cc5)oc4c3)O[C@H](CO)[C@@H](O)[C@@H]2O)[C@H](O)[C@H](O)[C@H]1O
inactive: [1] 0.994 | S. cerevisiae deletion strains, locus YBR021W, strain FUR4, stronger effect = lower value 1 | [2] 1 | S. cerevisiae deletion strains, locus YCL029C, strain bik1, stronger effect = lower value 0.977 | S. cerevisiae deletion strains, locus YDL035C, strain GPR1, stronger effect = lower value 1 | S. cerevisiae deletion strains, locus YDL074C, strain BRE1, stronger effect = lower value 0.933 | [3] 0.998 | [4] 1.07 | S. cerevisiae deletion strains, locus YDL185W, strain tfp1, stronger effect = lower value 0.95 | S. cerevisiae deletion strains, locus YDL192W, strain arf1, stronger effect = lower value 0.998 | S. cerevisiae deletion strains, locus YDR101C, strain arx1, stronger effect = lower value 0.937 | S. cerevisiae deletion strains, locus YDR162C, strain NBP2, stronger effect = lower value 1.01 | S. cerevisiae deletion strains, locus YDR318W, strain mcm21, stronger effect = lower value 1 | S. cerevisiae deletion strains, locus YDR388W, stronger effect = lower value 0.996 | S. cerevisiae deletion strains, locus YDR502C, strain sam2, stronger effect = lower value 0.99 | [6] 1 | S. cerevisiae deletion strains, locus YER110C, stronger effect = lower value 0.982 | S. cerevisiae deletion strains, locus YER155C, strain BEM2, stronger effect = lower value 0.991 | S. cerevisiae deletion strains, locus YER167W, strain BCK2, stronger effect = lower value 0.994 | S. cerevisiae deletion strains, locus YGL078C, strain dbp3, stronger effect = lower value 0.981 | S. cerevisiae deletion strains, locus YGL086W, strain mad1, stronger effect = lower value 0.954 | S. cerevisiae deletion strains, locus YGL248W, strain PDE1, stronger effect = lower value 1.02 | S. cerevisiae deletion strains, locus YGR135W, strain pre9, stronger effect = lower value 1.02 | S. cerevisiae deletion strains, locus YGR252W, strain gcn5, stronger effect = lower value 1.11 | [9] 0.989 and 1.02 | S. cerevisiae deletion strains, locus YHR079C, strain IRE1 (second series), stronger effect = lower value 0.976 | S. cerevisiae deletion strains, locus YHR079C, strain IRE1, stronger effect = lower value 1.03 | S. cerevisiae deletion strains, locus YHR094C, strain hxt1, stronger effect = lower value 0.99 | S. cerevisiae deletion strains, locus YHR129C, strain ARP1, stronger effect = lower value 1.02 | S. cerevisiae deletion strains, locus YHR200W, strain rpn10, stronger effect = lower value 0.988 | S. cerevisiae deletion strains, locus YIL066C, strain RNR3, stronger effect = lower value 0.994 | S. cerevisiae deletion strains, locus YIL073C, strain SPO22, stronger effect = lower value 0.981 | S. cerevisiae deletion strains, locus YIL125W, strain kgd1, stronger effect = lower value 0.972 | S. cerevisiae deletion strains, locus YIR030C, strain dcg1, stronger effect = lower value 0.983 | S. cerevisiae deletion strains, locus YJL095W, strain BCK1, stronger effect = lower value 1.03 and 0.992 | S. cerevisiae deletion strains, locus YJL134W, strain LCB3, stronger effect = lower value 0.992 | S. cerevisiae deletion strains, locus YJL168C, strain set2, stronger effect = lower value 1 | S. cerevisiae deletion strains, locus YJL187C, strain SWE1 (second series), stronger effect = lower value 0.995 | [11] 0.993 | S. cerevisiae deletion strains, locus YJR066W, strain TOR1, stronger effect = lower value 0.981 | S. cerevisiae deletion strains, locus YKL009W, strain mrt4, stronger effect = lower value 0.955 | S. cerevisiae deletion strains, locus YKL068W, stronger effect = lower value 0.987 | S. cerevisiae deletion strains, locus YKL085W, strain MDH1 (second series), stronger effect = lower value 0.981 | S. cerevisiae deletion strains, locus YKL085W, strain MDH1, stronger effect = lower value 0.981 | S. cerevisiae deletion strains, locus YKR001C, strain vps1, stronger effect = lower value 0.982 | [14] 0.963 | S. cerevisiae deletion strains, locus YLR058C, strain SHM2, stronger effect = lower value 0.998 | S. cerevisiae deletion strains, locus YLR102C, strain apc9, stronger effect = lower value 0.987 | S. cerevisiae deletion strains, locus YLR113W, strain HOG1, stronger effect = lower value 0.967 | [17] 0.95 | S. cerevisiae deletion strains, locus YLR268W, strain sec22, stronger effect = lower value 0.951 | S. cerevisiae deletion strains, locus YLR330W, strain CHS5, stronger effect = lower value 0.979 | S. cerevisiae deletion strains, locus YLR342W, strain FKS1 (second series), stronger effect = lower value 1.01 | S. cerevisiae deletion strains, locus YLR371W, strain rom2, stronger effect = lower value 0.98 | S. cerevisiae deletion strains, locus YLR418C, strain cdc73, stronger effect = lower value 1.01 | S. cerevisiae deletion strains, locus YML016C, strain PPZ1, stronger effect = lower value 0.995 | S. cerevisiae deletion strains, locus YML032C, strain rad52, stronger effect = lower value 1.04 | S. cerevisiae deletion strains, locus YML124C, strain tub3, stronger effect = lower value 0.978 | S. cerevisiae deletion strains, locus YMR078C, strain ctf18, stronger effect = lower value 0.975 | S. cerevisiae deletion strains, locus YMR223W, strain ubp8, stronger effect = lower value 1 | [20] 0.985 | [21] 1.05 | S. cerevisiae deletion strains, locus YNL067W, strain RPL9B, stronger effect = lower value 0.999 | S. cerevisiae deletion strains, locus YNL183C, strain NPR1, stronger effect = lower value 0.963 | S. cerevisiae deletion strains, locus YNL233W, strain BNI4, stronger effect = lower value 0.988 | S. cerevisiae deletion strains, locus YNL250W, strain rad50, stronger effect = lower value 0.955 | S. cerevisiae deletion strains, locus YNL271C, strain bni1, stronger effect = lower value 0.981 | S. cerevisiae deletion strains, locus YNL298W, strain CLA4, stronger effect = lower value 0.991 | S. cerevisiae deletion strains, locus YNL307C, strain MCK1, stronger effect = lower value 0.971 | S. cerevisiae deletion strains, locus YNR052C, strain pop2, stronger effect = lower value 1.01 | [29] 0.99 | S. cerevisiae deletion strains, locus YOL012C, strain htz1 0.768 | S. cerevisiae deletion strains, locus YOL147C, strain pex11, stronger effect = lower value 0.992 | S. cerevisiae deletion strains, locus YOR061W, strain CKA2, stronger effect = lower value 0.997 | S. cerevisiae deletion strains, locus YOR069W, strain VPS5, stronger effect = lower value 0.994 | S. cerevisiae deletion strains, locus YOR136W, strain idh2, stronger effect = lower value 0.965 | S. cerevisiae deletion strains, locus YOR144C, strain elg1, stronger effect = lower value 0.996 | S. cerevisiae deletion strains, locus YOR184W, strain ser1, stronger effect = lower value 0.993 | S. cerevisiae deletion strains, locus YOR231W, strain MKK1, stronger effect = lower value 0.989 | S. cerevisiae deletion strains, locus YOR316C, strain cot1, stronger effect = lower value 0.981 | S. cerevisiae deletion strains, locus YPL256C, strain CLN2, stronger effect = lower value 1 | S. cerevisiae deletion strains, locus YPR119W, strain clb2, stronger effect = lower value 0.978 | S. cerevisiae deletion strains, locus YPR141C, strain kar3, stronger effect = lower value 0.986 | S. cerevisiae deletion strains, locus YPR163C, strain tif3, stronger effect = lower value 0.992 | S. cerevisiae deletion strains, locus YPR167C, strain met16, stronger effect = lower value 0.981 | S. cerevisiae deletion strains, strain wtn01, stronger effect = lower value 0.948 | [30] 0.998
